Laboratory results taken from paper PMC4336329 (PLoS ONE, 2015).
About 14,000 (4.5%) of roughly 310,000 compounds showed an effect of 50% or more. The effect is printed as a negative number. This is one part of a sample in which strong results are shown more often than they occur.

Target: human ether-à-go-go-related gene (hERG) potassium channel (human, UniProt Q12809)
Assay: primary screen, population patch clamp on CHO cells stably expressing hERG; higher = less effect of the substance
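Also: peak tail current of the secondary pulse compared with the same well before compound.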

Sequence of human ether-à-go-go-related gene (hERG) potassium channel (Q12809 whole entry, looked up): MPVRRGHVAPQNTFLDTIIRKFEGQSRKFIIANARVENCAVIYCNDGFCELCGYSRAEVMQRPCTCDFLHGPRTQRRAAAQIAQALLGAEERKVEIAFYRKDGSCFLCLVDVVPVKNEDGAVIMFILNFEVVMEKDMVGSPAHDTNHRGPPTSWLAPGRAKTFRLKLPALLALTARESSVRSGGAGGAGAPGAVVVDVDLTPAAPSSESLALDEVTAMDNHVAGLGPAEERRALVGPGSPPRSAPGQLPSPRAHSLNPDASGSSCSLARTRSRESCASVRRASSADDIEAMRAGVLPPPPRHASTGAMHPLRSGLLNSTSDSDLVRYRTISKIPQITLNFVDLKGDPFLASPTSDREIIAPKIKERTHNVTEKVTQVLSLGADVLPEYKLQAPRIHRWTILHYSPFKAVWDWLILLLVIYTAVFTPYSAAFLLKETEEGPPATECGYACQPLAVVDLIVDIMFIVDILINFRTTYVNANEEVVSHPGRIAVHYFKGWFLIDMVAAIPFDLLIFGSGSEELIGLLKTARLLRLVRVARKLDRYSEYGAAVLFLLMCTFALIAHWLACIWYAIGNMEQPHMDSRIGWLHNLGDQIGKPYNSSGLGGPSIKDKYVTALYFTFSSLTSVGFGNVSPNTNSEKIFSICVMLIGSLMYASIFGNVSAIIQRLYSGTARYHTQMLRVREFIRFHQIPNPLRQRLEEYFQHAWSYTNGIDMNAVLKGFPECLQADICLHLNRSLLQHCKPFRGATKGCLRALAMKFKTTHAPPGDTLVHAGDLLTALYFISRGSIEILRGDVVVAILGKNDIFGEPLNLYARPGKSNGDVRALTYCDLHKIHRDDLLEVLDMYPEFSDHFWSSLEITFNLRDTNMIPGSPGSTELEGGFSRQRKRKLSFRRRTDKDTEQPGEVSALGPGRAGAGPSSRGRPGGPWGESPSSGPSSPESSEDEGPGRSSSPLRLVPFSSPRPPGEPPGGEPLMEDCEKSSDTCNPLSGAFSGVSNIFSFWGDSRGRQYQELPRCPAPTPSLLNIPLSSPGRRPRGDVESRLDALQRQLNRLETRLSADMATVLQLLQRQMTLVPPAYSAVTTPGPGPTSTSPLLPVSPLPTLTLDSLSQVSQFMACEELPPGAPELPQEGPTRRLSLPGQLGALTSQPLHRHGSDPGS

Going from CCOc1ccc(CC2NCCc3cc(OCC)c(OCC)cc32)cc1OCC (centres unmarked) to CCN(CC)CCCn1c(=S)[nH]c2cc(OC)c(OC)cc2c1=O, the “hERG current change (%, negative = inhibition) at 10uM” value rises from -13.3% to -2.6%.

Compared with CCN1C(=O)/C(=C\c2ccco2)C(C(=O)OC)=C1C, CCn1c(O)c(N=NC(=O)CNC(=O)/C=C/c2ccco2)c2ccccc21 is lower in “hERG current change (%, negative = inhibition) at 10uM” value: 10.4% for the first, 0.357% for the second.

First: Cn1nccc1NC(=O)Nc1cccc(Cl)c1Cl
Second: CCOC(=O)c1nc(C)sc1-c1ccnn1S(=O)(=O)c1cccc(Cl)c1
The “hERG current change (%, negative = inhibition) at 10uM” value of the first is higher: 16.5% for the first, -22.5% for the second.

Going from COC(=O)CSc1nc(C2CC2)nc2ccccc12 to COC(=O)Cn1c(=NC(=O)c2nc3ccccc3s2)sc2cc(S(N)(=O)=O)ccc21, the “hERG current change (%, negative = inhibition) at 10uM” value rises from -11.5% to 6.74%.

Going from Cc1cc(C)cc(N(C(C)C(=O)N2CCCCC2)S(C)(=O)=O)c1 (centres unmarked) to CC(C)N(C(=O)CSc1ccc(S(=O)(=O)N2CCCCC2)cn1)C(C)C, the “hERG current change (%, negative = inhibition) at 10uM” value falls from 4.06% to -15.7%.

Going from Cc1ccc(S(=O)(=O)NCC(=O)N(CC(=O)NCC2CCCO2)Cc2ccc(Cl)cc2)cc1 (centres unmarked) to Cc1ccc(CCNC(=O)C2CCN(S(=O)(=O)c3ccc4c(c3)NC(=O)C(C)S4)CC2)cc1 (centres unmarked), the “hERG current change (%, negative = inhibition) at 10uM” value rises from -11% to -2.94%.

First: Cc1c(Cl)cccc1NC(=S)NC1CCCC1
Second: CCOC(=O)c1cccc(NC(=O)CCc2nnc3ccc(N4CCCCC4)nn23)c1
The “hERG current change (%, negative = inhibition) at 10uM” value of the first is lower: -5.1% for the first, 7.86% for the second.

Compared with Cc1ccc(-c2csc(NC(=O)c3ccno3)n2)cc1, O=C(Nc1ccc(-c2cn3ccccc3n2)cc1)c1ccco1 is lower in “hERG current change (%, negative = inhibition) at 10uM” value: 2.72% for the first, -11.4% for the second.

First: CN1CCN(C(=O)CSc2nc(-c3cccs3)ccc2C#N)CC1
Second: O=C(O)c1cc(-c2cccs2)nc2ccc(Br)cc12
The “hERG current change (%, negative = inhibition) at 10uM” value of the first is lower: -4.44% for the first, 21% for the second.

Going from COC(=O)c1ccc(CN(c2ccccn2)S(=O)(=O)c2ccccc2)cc1 to Cc1cccc(NCC(=O)N/N=C\c2cccc(Oc3ccccc3)c2)c1, the “hERG current change (%, negative = inhibition) at 10uM” value rises from 14.1% to 20.1%.

Going from Cc1ccc(-c2c[n+](Cc3ccc(Cl)c(Cl)c3)c3n2CCC3)cc1.[Cl-] to Clc1ccc(C[n+]2cc(-c3ccccc3)n3c2CCC3)cc1Cl.[Cl-], the “hERG current change (%, negative = inhibition) at 10uM” value rises from -68.9% to -45.1%.

First: O=[N+]([O-])c1ccc(C[n+]2cc(-c3ccc(Cl)c(Cl)c3)n3c2CCCCC3)cc1.[Br-]
Second: CCCN(CC(=O)Nc1ccccc1C)C(=O)c1ccc(N2CCCCC2)c([N+](=O)[O-])c1
The “hERG current change (%, negative = inhibition) at 10uM” value of the first is higher: -15.7% for the first, -43.7% for the second.

Going from CC(=O)N1CCN(c2ccccc2NC(=O)c2cc3ccccc3o2)CC1 to O=C(NCC(=O)N1CCN(C(=O)c2ccccc2)CC1)c1ccccc1, the “hERG current change (%, negative = inhibition) at 10uM” value rises from -49.8% to 5.05%.

Compared with O=C1CC(c2ccccc2)CC(O)=C1C=NCCCN1CCOCC1 (centres unmarked), O=C1C=C(c2ccccc2)CC(c2ccc(F)cc2)C1 (centres unmarked) is lower in “hERG current change (%, negative = inhibition) at 10uM” value: -9.92% for the first, -28.2% for the second.

Compared with CC(=O)N1CCc2cc(Br)cc(S(=O)(=O)NCCCN(C)Cc3ccccc3)c21, CC(=O)N1CCc2cc(Br)cc(S(=O)(=O)NCc3ccccn3)c21 is higher in “hERG current change (%, negative = inhibition) at 10uM” value: -38.3% for the first, 7.02% for the second.

Compared with CC(=O)N1CCc2cc(Br)cc(S(=O)(=O)NCc3ccc(Cl)cc3)c21, CC(=O)N1c2c(cc(Br)cc2S(=O)(=O)NCc2ccc(C)cc2)CC1C (centres unmarked) is lower in “hERG current change (%, negative = inhibition) at 10uM” value: -58.6% for the first, -59.5% for the second.

First: O=C(O)CCS(=O)(=O)c1cc(Br)cc2c1N(C(=O)C1CC1)CC2
Second: CCCCN(C)S(=O)(=O)c1cc(Br)cc2c1N(C(=O)C1CC1)CC2
The “hERG current change (%, negative = inhibition) at 10uM” value of the first is higher: 9.39% for the first, -51.6% for the second.

Compared with CC(=O)N1c2c(cc(Br)cc2S(=O)(=O)NCc2ccccc2)CC1C (centres unmarked), COc1ccc(CNS(=O)(=O)c2cc(Br)cc3c2N(C(C)=O)C(C)C3)cc1 (centres unmarked) is lower in “hERG current change (%, negative = inhibition) at 10uM” value: -35.5% for the first, -40.9% for the second.

First: O=C(C1CC1)N1CCc2cc(Br)cc(S(=O)(=O)NCc3ccco3)c21
Second: O=C(C1CC1)N1CCc2cc(Br)cc(S(=O)(=O)NCc3ccc4c(c3)OCO4)c21
The “hERG current change (%, negative = inhibition) at 10uM” value of the first is higher: -41% for the first, -64.8% for the second.

Compared with CCCN(CCC)S(=O)(=O)c1cc(Br)cc2c1N(C(=O)CC)CC2, CCN(c1ccc2c(c1)OCO2)S(=O)(=O)c1cc(Br)cc2c1N(C(=O)C1CC1)CC2 is higher in “hERG current change (%, negative = inhibition) at 10uM” value: -2.75% for the first, 8.05% for the second.

First: COc1cc(CNn2cnnc2)ccc1OCC(=O)NC(C)(C)C
Second: COc1ccc2cnn(-c3ccc(OC(F)(F)Cl)cc3)c(=O)c2c1OC
The “hERG current change (%, negative = inhibition) at 10uM” value of the first is lower: 1.29% for the first, 6.28% for the second.

Going from O=C(Nc1nc(-c2ccc3c(c2)OCO3)cs1)C1COc2ccccc2O1 (centres unmarked) to O=C1C=C(c2ccc(CO)cc2)C[C@@H](c2ccc3c(c2)OCO3)C1, the “hERG current change (%, negative = inhibition) at 10uM” value falls from 13.1% to -44.3%.

Compared with CCn1c(SCC(=O)N=Nc2c(O)[nH]c3ccccc23)nc2ccccc21, C=CCn1c(O)c(N=NC(=O)CNC(=O)c2ccco2)c2ccccc21 is higher in “hERG current change (%, negative = inhibition) at 10uM” value: -11.9% for the first, -4.55% for the second.

Compared with CC1=CC(=O)CC(C)(C)C1(O)/C=C/C(C)=C/C(=O)O (centres unmarked), Cc1ccc(C)c(NC(=O)C2CCC(C)(C(=O)O)C2(C)C)c1 (centres unmarked) is lower in “hERG current change (%, negative = inhibition) at 10uM” value: 5.43% for the first, -18.4% for the second.

First: CCOc1ccc(Nc2ncnc3c2cnn3C)cc1
Second: NC(=O)c1cccnc1Nc1cccc(F)c1
The “hERG current change (%, negative = inhibition) at 10uM” value of the first is lower: -16.6% for the first, -4.36% for the second.

First: COc1cccc(C(c2c(C)[nH]n(-c3ccccc3)c2=O)c2c(C)[nH]n(-c3ccccc3)c2=O)c1O
Second: COc1ccc(-n2nc(C(=O)NCc3ccco3)c3c4ccccc4n(C)c3c2=O)cc1
The “hERG current change (%, negative = inhibition) at 10uM” value of the first is lower: -4.28% for the first, 18.1% for the second.

Going from CN(C)CCn1c(=S)[nH]c2ccc(Cl)cc2c1=O to CCN(CC)CCn1c(=S)[nH]c2ccc(Cl)cc2c1=O, the “hERG current change (%, negative = inhibition) at 10uM” value falls from -21.7% to -60.8%.

Going from CCN(CC)CCCn1c(=S)[nH]c2ncccc2c1=O to CCN(CC)CCn1c(=S)[nH]c2ncccc2c1=O, the “hERG current change (%, negative = inhibition) at 10uM” value falls from -15.9% to -20.5%.

Going from CCN(CC)CCn1c(=S)[nH]c2cc3c(cc2c1=O)OCO3 to CCN(CC)CCn1c(=S)[nH]c2ccc(Br)cc2c1=O, the “hERG current change (%, negative = inhibition) at 10uM” value falls from -24.2% to -66.7%.

Going from CCN(CC)CCn1c(=S)[nH]c2ccccc2c1=O to CCN(CC)CCCn1c(=S)[nH]c2ccc(Cl)cc2c1=O, the “hERG current change (%, negative = inhibition) at 10uM” value falls from -25.6% to -63.7%.

Going from CC12CCC(C(=O)O)(c3nc4cc([N+](=O)[O-])ccc4nc31)C2(C)C (centres unmarked) to CCN(CC(=O)Nc1cc(Cl)ccc1C)C(=O)c1cc([N+](=O)[O-])ccc1N1CCOCC1, the “hERG current change (%, negative = inhibition) at 10uM” value falls from -1.75% to -18.5%.

Going from O=C(NC(Cc1c[nH]c2ccccc12)C(=O)O)/C(=C\c1ccccc1)NC(=O)c1ccccc1 (centres unmarked) to O=C1C=C(/C=C/c2ccccc2)C[C@@H](c2ccc(F)cc2)C1, the “hERG current change (%, negative = inhibition) at 10uM” value falls from 9.54% to -59.7%.

Compared with CCN(CC(=O)Nc1c(F)cccc1F)C(=O)c1cc([N+](=O)[O-])ccc1N1CCOCC1, CCCN(CC(=O)Nc1ccc(F)c(F)c1F)C(=O)c1cc([N+](=O)[O-])ccc1N1CCOCC1 is lower in “hERG current change (%, negative = inhibition) at 10uM” value: -4.57% for the first, -67.1% for the second.

Going from CCCN(CC(=O)Nc1ccccc1C)C(=O)c1ccc(N2CCCC2)c([N+](=O)[O-])c1 to CCCN(CC(=O)Nc1ccccc1C)C(=O)c1ccc(N2CCOCC2)c([N+](=O)[O-])c1, the “hERG current change (%, negative = inhibition) at 10uM” value falls from -41.3% to -70.3%.

Compared with C/C=C/C1=CC(=O)C[C@H](c2ccc(Cl)cc2)C1, C/C=C/C1=CC(=O)C[C@H](c2ccc(F)cc2)C1 is higher in “hERG current change (%, negative = inhibition) at 10uM” value: -63.9% for the first, -34.3% for the second.

Compared with COc1ccc([C@H]2CC(=O)C=C(/C=C/c3ccc(C(F)(F)F)cc3)C2)cc1, COc1ccc([C@H]2CC(=O)C=C(/C=C/c3ccc(Cl)cc3)C2)cc1 is higher in “hERG current change (%, negative = inhibition) at 10uM” value: -62.9% for the first, 12.8% for the second.

First: CCCCC/C=C/C1=CC(=O)C[C@H](c2ccc(Cl)cc2)C1
Second: O=C1C=C(/C=C/c2ccccc2)C[C@@H](c2ccc3c(c2)OCO3)C1
The “hERG current change (%, negative = inhibition) at 10uM” value of the first is lower: -47.4% for the first, 20% for the second.

Compared with COc1ccc([C@H]2CC(=O)C=C(c3cc(C(F)(F)F)cc(C(F)(F)F)c3)C2)cc1, CC1=CSC2=NC(C(F)(F)F)(C(F)(F)F)NC(=O)N12 is lower in “hERG current change (%, negative = inhibition) at 10uM” value: 4.42% for the first, -1.5% for the second.

Going from C=CCn1sc(N)c(C(=O)OCC)c1=S to CCOC(=O)c1sc(/S(C)=N\S(=O)(=O)c2cccc(Cl)c2)c2c1CCC=C2 (centres unmarked), the “hERG current change (%, negative = inhibition) at 10uM” value falls from 0.673% to -51.9%.

Going from Cc1ccc(NS(=O)(=O)c2cccc(C(=O)O)c2)cc1S(=O)(=O)N1CCCCC1 to CCOC(=O)C1=C(C)Nc2ccccc2N/C1=N\S(=O)(=O)c1cccc(Cl)c1, the “hERG current change (%, negative = inhibition) at 10uM” value falls from 3.3% to 0.773%.

Going from COC(=O)Cn1c(=NC(=O)c2nc3ccccc3s2)sc2cc(S(C)(=O)=O)ccc21 to COCCn1c(=NC(=O)c2nc3ccccc3s2)sc2cc(S(C)(=O)=O)ccc21, the “hERG current change (%, negative = inhibition) at 10uM” value rises from -65.2% to -21%.

Going from CCC(=O)NNC(=S)NC(=O)c1ccc(C)cc1 to C=CCn1c(O)c(N=NC(=O)CNC(=O)/C=C/c2ccco2)c2ccccc21, the “hERG current change (%, negative = inhibition) at 10uM” value falls from 22.4% to -58.2%.

Going from S=c1[nH]nc(-c2cccc(Br)c2)o1 to CCCCNC(=O)NS(=O)(=O)c1cnccc1Sc1ccc(Cl)cc1, the “hERG current change (%, negative = inhibition) at 10uM” value falls from 19.6% to 12.1%.
